# Screening results (PubChem)
# Most compounds without a hit are left out; they make up all but 2.4% or so of the library.
# D2 PAM-1: potentiates the human D2 dopamine receptor allosterically; actives 0.23% (n = 360,000); DiscoveRx D2 beta-arrestin cells, luminescence, 90 min; 100% = 57 uM dopamine signal; P14416; potentiation, % (concentration not given with the values); in the data active means potentiation above about 50%; inconclusive means mostly about 30% to 49%
# Target sequence (P14416 whole entry, looked up): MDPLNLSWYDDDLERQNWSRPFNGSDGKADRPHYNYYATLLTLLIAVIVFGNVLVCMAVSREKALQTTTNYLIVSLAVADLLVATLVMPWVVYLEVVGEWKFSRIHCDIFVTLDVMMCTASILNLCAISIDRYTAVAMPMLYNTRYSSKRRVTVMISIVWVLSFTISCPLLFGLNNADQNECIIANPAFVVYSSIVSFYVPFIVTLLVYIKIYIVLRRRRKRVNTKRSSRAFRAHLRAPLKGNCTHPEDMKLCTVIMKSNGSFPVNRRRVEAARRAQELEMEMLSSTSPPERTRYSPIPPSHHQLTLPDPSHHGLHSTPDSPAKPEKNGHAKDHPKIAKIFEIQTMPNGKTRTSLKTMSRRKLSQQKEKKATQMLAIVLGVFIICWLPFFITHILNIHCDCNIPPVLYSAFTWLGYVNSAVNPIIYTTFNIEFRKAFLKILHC
#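 PathHunter beta-arrestin assay in DiscoveRx D2 cells. Compounds were added with an EC20 of dopamine (50 nM final) for 90 min at 37 deg C. Luminescence was read 1 h after detection reagent, with 57 uM dopamine as the EC100 control.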
# D2 antagonist: antagonizes the human D2 dopamine receptor; actives 2% (n = 340,000); P14416; inhibition, % at 10 µM; HEK293 TREx D2 cells, calcium flux, dopamine EC80; AID 485344; in the data active means inhibition above about 30%; inactive means below that, where a call was filed; further: 0% is about no effect
#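 Compounds are added to dye-loaded, induced HEK293 T-REx cells coupled to calcium release via D2; after a 3 min kinetic read an EC80 dopamine stimulus is given and fluorescence is recorded for 3 more min.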
# D2 PAM-2: positive allosteric modulators of human D2 dopamine receptor; P14416; HEK293 T-REx D2, calcium flux, EC20 dopamine potentiation; potentiation, % at 10 µM; actives 0.34% (n = 340,000); AID 485347;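 active means potentiation over 3 SD above the plate norm, cut at about 30% in these data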; further: 0% is about no effect
#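 Calcium flux readout, no-wash dye, 1 read/s. Inducible HEK293 Trex D2 line, overnight 30 C. Compound alone 180 s (agonist flags), then EC20 dopamine, another 180 s to score potentiation.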
# D2 ag-1: D2 dopamine receptor (human) agonism; HEK293 T-REx D2 cells, calcium flux agonist mode; activation, % at 2 µM; AID 485358; actives 0.53% (n = 340,000); P14416;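 active means activation over 3 SD above normal in the single-dose calcium agonist read, cut at about 30% in these data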; further: 0% is about no effect
#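 In this primary screen, compounds producing a positive calcium signal within 180 s of addition to tetracycline-induced, force-coupled HEK293 Trex D2 cells are flagged; cells are dye-loaded with a no-wash calcium kit beforehand.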
# D2 ag-2: activates the human D2 dopamine receptor. DiscoveRx PathHunter D2 beta-arrestin, luminescence, 90 min; 100% = 57 uM dopamine signal. activation, % (concentration not given with the values). actives 0.084% (n = 360,000). AID 624465; in the data active means activation above about 40%; inconclusive means between about 15% and that limit
#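 Agonist mode: compounds alone added to overnight-plated D2 PathHunter cells for 90 min at 37 C, with 57 uM final dopamine (EC100) defining full response. Beta-arrestin recruitment detected by chemiluminescent reagent, read after 1 h at ambient temperature.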
# * = called active by the depositor; ? = inconclusive; . = not tested or not shown; ! = a repeat was not active.
SMILES,D2 PAM-1,D2 antagonist,D2 PAM-2,D2 ag-1,D2 ag-2
CC1CC(C)(C)NC(=S)N1CCCC(=O)NCc1ccccc1 (stereo not drawn),-1,37*,9,1,-1
Cc1ccc(-c2nc(CS(=O)CC(=O)NCCN(CC(C)C)CC(C)C)c(C)o2)cc1 (stereo not drawn),-4,1,106*,-1,-1
Cc1c(C(=O)Nc2cccc(C(F)(F)F)c2)oc2ccc3c(c12)C(=O)CC(C)(C)O3,.,.,-6,-2,.
Cc1cc(C)c(C#N)c(SCc2cn3ccccc3n2)n1,-11,-9,4,0,1
CC(C)NC(=O)CN1C(=O)C(C)(C)Oc2ccc(C(=O)NC3CCCCC3)cc21,-17,32*,-24,0,-5
COCCCNC(=O)C1CCN(C(=O)c2ccc(-n3ccc4ccccc43)s2)CC1,.,.,0,0,.
CCCCn1c(CNC(=O)CCC)nc2ccccc21,-12,34*,-2,-1,-3
Cc1cc(C)cc(NC(=O)N2CCC3(CC2)Oc2ccccc2C(=O)N3Cc2ccccc2F)c1,.,.,7,1,.
c1csc(C(c2nnnn2C2CCCC2)N2CCCC3(CCCCC3)C2)c1 (stereo not drawn),-2,31*,7,0,0
O=C(CN1CCN(c2ccccc2O)CC1)NC(c1ccccc1)c1ccccc1,-33,64*,-24,-1,-3
Cc1cc(C)cc(NS(=O)(=O)c2ccc3c(c2)NC(=O)C(C)S3)c1 (stereo not drawn),.,.,3,1,.
C/C(=N\OC(=O)Nc1ccc(Cl)cc1)c1ccc(F)c(F)c1,-17,41*,-26,-1,11
COc1ccc2c3c(cccc13)C(=O)CC2,-8,-15,-11,49*,-4
COc1cc(C)c(Cl)c(C)c1S(=O)(=O)NCc1cccnc1,-7,-22,32*,1,1
Cc1ccc(C)c(N2CCN(C(=O)C3CCN(c4nc(-c5ccc(C(C)C)cc5)no4)CC3)CC2)c1,.,.,-1,1,.
Cc1ccc(NC(=O)COC(=O)c2ccc3c(c2)OCCO3)cc1,-1,3,4,-3,0
Cc1ccc(C)c(Nc2nc(-c3ccncc3)nc3ccccc23)c1,-4,36*,13,.,5
O=C(CSc1nc(O)c(Cc2ccccc2)c(=O)[nH]1)Nc1ccccc1,-16,6,16,0,-1
Oc1ccccc1CN1CCCC(N2CCN(c3cccc(C(F)(F)F)c3)CC2)C1 (stereo not drawn),-2,-15,-4,0,3
O=C(NCC1(c2ccccc2)CCCC1)C(=O)Nc1cccc(Br)c1,.,.,1,1,.
Cc1ccc(OCCOCCN2CCCCC2)c([N+](=O)[O-])c1,-6,-6,-1,0,-1
O=C(NCCN1CCN(C(=O)c2ccc(F)cc2)CC1)c1ccc(F)cc1,-12,64*,-28,0,0
O=C(NC1CCCCCCC1)c1cccnc1,-16,-1,-2,0,-3
COc1ccc(CN2CCCC(C(=O)Nc3cccc(-n4cccn4)c3)C2)cc1 (stereo not drawn),-33,79*,-24,0,-1
O=C(Nc1ccc(F)c(Cl)c1)C1CCCN(c2cnccn2)C1 (stereo not drawn),-30,8,32*!,0,1
SMILES,D2 PAM-1,D2 antagonist,D2 PAM-2,D2 ag-1,D2 ag-2
CN1CCN(C2=Nc3ccccc3Oc3ccc(Cl)cc32)CC1,-36,91*,-31,-1,-6
CN(C(=O)COC(=O)C1CCN(S(=O)(=O)c2ccc3c(c2)OCCO3)CC1)c1ccccc1,-6,6,7,1,-1
CCOC(=O)C1(Cc2ccccc2)CCN(Cc2nccn2CC)CC1,-3,65*,4,0,-4
COc1cc(/C=C/C(=O)CC(=O)/C=C/c2ccc(O)c(OC)c2)ccc1O,-10,27,-13,53*,4
COc1ccc(NC(=O)CN(C)C(=O)Cc2ccc3c(c2)OCCO3)cc1,4,-32,0,1,2
COc1ccc(N2CCN(C(=O)c3ccccc3)CC2)c([N+](=O)[O-])c1,-2,6,-5,-1,-6
COc1ccccc1/C=C/c1nc(C#N)c(N2CCCCCC2)o1,.,.,-7,0,.
CCc1ccccc1NC(=O)Cn1c(=O)nc(-c2ccccc2)c2ccccc21,.,.,4,2,.
CCN(c1ccccc1)S(=O)(=O)c1ccc(Cl)c(C(=O)NCC2CCCO2)c1 (stereo not drawn),-4,6,31*,0,1
